19 compounds from article PMC5540273 (PLoS ONE, 2017) can be followed below.

For one assay, the system named is T1, LZK.
T1 construct: gene MAP3K13

The next assay has as its system T2, MEK1.
T2 construct: gene MAP2K1

Another assay has as its system T3, MLCK.
T3 construct: gene MYLK3

The subject of another assay is T4, MRCKB.
T4 construct: gene CDC42BPB

A further assay relates to T5, NIK.
T5 construct: gene MAP3K14

For another assay, the system named is T6, NIM1.
T6 construct: gene MGC42105

Another assay has as its system T7, OSR1.
T7 construct: gene OXSR1

pKd: −log10 of the molar value. A value given as a limit tells only on which side of the number the result lay.
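Further: kd values determined as follow-up on hits from a single-replicate KINOMEscan panel screen.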

In the assay with LZK, `Fc1cccc(COc2ccc(Nc3ncnc4sc(-c5ccc[nH]5)cc34)cc2Cl)c1` [GW707818] showed a pKd below 5.00. Turning to `c1ccc(-c2ccc3c(-c4ccnc(Nc5ccc6c(c5)OCCO6)n4)cnn3n2)cc1` [GW818941], the negative logarithm of the Kd (pKd) in the assay on MAK and in the assay on MET was below 5.00 each time. In turn, `O=C(NCCCN1CCCC1=O)c1cnc(NCc2cc(Cl)ccc2Cl)nc1NC1CCNCC1` gave a negative logarithm of the Kd (pKd) in the assay with MAK below 5.00. In the assay with MAPKAPK2, `Cn1cc(-c2ccc3c(c2)CCN3C(=O)Cc2cccc(C(F)(F)F)c2)c2c(N)ncnc21` [GSK2606414] showed a pKd below 5.00. Compound `CCn1c(-c2ccncc2)nc2cnccc21` [SB-735216] gave a pKd in the assay on MARK3 below 5.00.

In turn, `CC(C)(C)OC(=O)NC1CCCN(c2cc(-c3ccc4c(N)n[nH]c4c3)nc(N)n2)C1` (stereo not shown) [GSK2286096] showed a pKd in the assay with MEK1 below 5.00. `C[C@H]1CC[C@@H](C(=O)Nc2ccccc2)CN1c1cc(-c2ccc3c(N)n[nH]c3c2)nc(N)n1` [GSK2283293] had a pKd in the assay on MET below 5.00. As for `CSc1ccc(NC2=C(c3ccccc3Cl)C(=O)NC2=O)cc1` [SB-342411], in the assay with MKNK1, the pKd was below 5.00. In the assay with MLCK, `Nc1n[nH]c2nnc(-c3ccccc3)cc12` [SB-517389] had a pKd below 5.00.

Take `C[C@@H]1CCN(C(=O)CO)C[C@@H]1N(C)c1ncnc2[nH]ccc12`: the pKd in the assay with MRCKB and in the assay on NLK was below 5.00 throughout. With `O=C(Nc1n[nH]c2nc(-c3ccco3)c(Br)cc12)c1ccc(CN2CCCC2)cc1.O=C(O)[C@H](O)[C@@H](O)C(=O)O` [SB-742352], the pKd with MYLK2 is 6.92; in the assay on MYLK, 5.89. In the assay with MYLK4, `Nc1nc(-c2cccnc2)c(-c2ccnc3ccccc23)s1` [GW684083] showed a pKd of 6.31. Take `CN1c2ccc(-c3ccc(C(=O)NCCO)cc3)cc2-c2[nH]ncc2S1(=O)=O`: in the assay with MYLK, the pKd is 6.32.

With `COC(=O)c1c(-c2ccccc2)c2cc(Cl)ccc2c(=O)n1Cc1ccc(S(C)(=O)=O)cc1`, in the assay on NEK2, the pKd was below 5.00. For `CNc1nccc(-c2c(-c3ccc(F)cc3)ncn2CCCN2CCOCC2)n1` [SB-222516], the pKd with NEK5 is below 5.00. In turn, `CS(=O)(=O)CCNCc1ccc(-c2ccc3ncnc(Nc4ccc(OCc5ccccc5)c(Cl)c4)c3c2)o1.Cl` [GW574783] had a pKd in the assay with NIK below 5.00. Compound `CC(=O)Nc1n[nH]c2ncc(-c3ccccc3)cc12` [SB-548492] had a pKd with NIM1 below 5.00. Consider `CNc1nccc(-c2c(-c3ccc(F)cc3)ncn2C2CCN(C)CC2)n1` [SB-222903], for which, in the assay on NLK, the pKd is 6.89. With `CCCc1ccc(S(=O)(=O)NC2CCN(c3ccnc(Nc4ccc(OC)cc4)n3)C2)cc1` (stereo not shown) [GSK1379737], the pKd with OSR1 is below 5.00.
